From ChEMBL document CHEMBL1961873, “Compounds: GSK PKIS; Assays: Nanosyn kinase panel” (2012)

Experiments:
[1] = tested on: Tyrosine-protein kinase ABL1 (Homo sapiens), P00519 [T315I]; settings: at 1 µM
[2] = tested on: Tyrosine-protein kinase ABL1 (Homo sapiens), P00519 [Y253F]; settings: at 0.1 µM
[3] = tested on: Tyrosine-protein kinase ABL1 (Homo sapiens), P00519 [Y253F]; settings: at 1 µM
[4] = biological target: Tyrosine-protein kinase ABL1 (Homo sapiens) (UniProt P00519); settings: at 0.1 µM
[5] = biological target: Tyrosine-protein kinase ABL1 (Homo sapiens) (UniProt P00519); settings: at 1 µM
[6] = biological target: ALK tyrosine kinase receptor (Homo sapiens) (UniProt Q9UM73); settings: at 0.1 µM
Sequence of ALK tyrosine kinase receptor (Homo sapiens) (Q9UM73 19-1620 limits assumed): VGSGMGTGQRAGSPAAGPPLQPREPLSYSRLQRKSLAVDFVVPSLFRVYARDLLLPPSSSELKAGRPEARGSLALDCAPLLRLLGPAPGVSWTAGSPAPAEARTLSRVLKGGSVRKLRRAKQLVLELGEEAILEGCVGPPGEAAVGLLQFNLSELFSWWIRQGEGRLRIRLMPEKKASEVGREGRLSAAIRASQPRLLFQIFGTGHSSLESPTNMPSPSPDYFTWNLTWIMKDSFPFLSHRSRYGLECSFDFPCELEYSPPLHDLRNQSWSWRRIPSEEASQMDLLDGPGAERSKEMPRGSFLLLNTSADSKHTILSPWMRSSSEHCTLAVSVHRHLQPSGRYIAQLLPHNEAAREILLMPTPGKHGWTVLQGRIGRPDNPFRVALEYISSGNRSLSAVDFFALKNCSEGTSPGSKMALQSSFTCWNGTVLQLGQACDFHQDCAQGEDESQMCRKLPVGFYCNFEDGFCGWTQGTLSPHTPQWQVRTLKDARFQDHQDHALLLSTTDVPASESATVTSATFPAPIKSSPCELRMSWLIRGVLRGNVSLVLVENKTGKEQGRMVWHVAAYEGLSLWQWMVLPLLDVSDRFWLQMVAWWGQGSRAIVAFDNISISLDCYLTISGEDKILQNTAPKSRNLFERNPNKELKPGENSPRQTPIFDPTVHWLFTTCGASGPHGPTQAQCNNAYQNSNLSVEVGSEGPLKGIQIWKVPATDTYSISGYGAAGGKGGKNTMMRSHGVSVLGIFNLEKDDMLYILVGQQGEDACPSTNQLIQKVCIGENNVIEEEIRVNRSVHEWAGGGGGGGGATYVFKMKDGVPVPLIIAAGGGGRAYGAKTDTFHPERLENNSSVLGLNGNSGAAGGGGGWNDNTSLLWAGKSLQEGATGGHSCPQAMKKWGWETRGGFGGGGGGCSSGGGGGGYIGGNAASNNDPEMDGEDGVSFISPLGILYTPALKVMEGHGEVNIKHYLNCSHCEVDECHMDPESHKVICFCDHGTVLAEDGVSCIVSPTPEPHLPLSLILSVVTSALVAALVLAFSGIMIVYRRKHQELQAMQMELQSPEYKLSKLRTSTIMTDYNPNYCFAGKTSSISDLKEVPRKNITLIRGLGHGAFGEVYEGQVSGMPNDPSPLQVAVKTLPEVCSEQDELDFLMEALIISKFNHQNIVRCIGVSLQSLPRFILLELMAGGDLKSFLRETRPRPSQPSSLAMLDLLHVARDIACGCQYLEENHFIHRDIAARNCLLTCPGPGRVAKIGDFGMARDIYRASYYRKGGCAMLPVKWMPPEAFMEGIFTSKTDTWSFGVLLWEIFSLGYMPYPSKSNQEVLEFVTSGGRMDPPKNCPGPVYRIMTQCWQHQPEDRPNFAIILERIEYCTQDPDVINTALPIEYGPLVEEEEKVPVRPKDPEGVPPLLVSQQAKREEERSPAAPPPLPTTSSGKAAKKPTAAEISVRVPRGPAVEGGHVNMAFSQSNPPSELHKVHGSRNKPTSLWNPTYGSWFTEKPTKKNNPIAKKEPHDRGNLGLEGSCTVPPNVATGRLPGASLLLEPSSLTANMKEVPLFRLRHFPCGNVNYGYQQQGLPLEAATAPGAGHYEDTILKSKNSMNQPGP

[7] = biological target: ALK tyrosine kinase receptor (Homo sapiens) (UniProt Q9UM73); settings: at 1 µM
[8] = biological target: Tyrosine-protein kinase ABL2 (Homo sapiens) (UniProt P42684); settings: at 0.1 µM
Sequence of Tyrosine-protein kinase ABL2 (Homo sapiens) (P42684 whole entry): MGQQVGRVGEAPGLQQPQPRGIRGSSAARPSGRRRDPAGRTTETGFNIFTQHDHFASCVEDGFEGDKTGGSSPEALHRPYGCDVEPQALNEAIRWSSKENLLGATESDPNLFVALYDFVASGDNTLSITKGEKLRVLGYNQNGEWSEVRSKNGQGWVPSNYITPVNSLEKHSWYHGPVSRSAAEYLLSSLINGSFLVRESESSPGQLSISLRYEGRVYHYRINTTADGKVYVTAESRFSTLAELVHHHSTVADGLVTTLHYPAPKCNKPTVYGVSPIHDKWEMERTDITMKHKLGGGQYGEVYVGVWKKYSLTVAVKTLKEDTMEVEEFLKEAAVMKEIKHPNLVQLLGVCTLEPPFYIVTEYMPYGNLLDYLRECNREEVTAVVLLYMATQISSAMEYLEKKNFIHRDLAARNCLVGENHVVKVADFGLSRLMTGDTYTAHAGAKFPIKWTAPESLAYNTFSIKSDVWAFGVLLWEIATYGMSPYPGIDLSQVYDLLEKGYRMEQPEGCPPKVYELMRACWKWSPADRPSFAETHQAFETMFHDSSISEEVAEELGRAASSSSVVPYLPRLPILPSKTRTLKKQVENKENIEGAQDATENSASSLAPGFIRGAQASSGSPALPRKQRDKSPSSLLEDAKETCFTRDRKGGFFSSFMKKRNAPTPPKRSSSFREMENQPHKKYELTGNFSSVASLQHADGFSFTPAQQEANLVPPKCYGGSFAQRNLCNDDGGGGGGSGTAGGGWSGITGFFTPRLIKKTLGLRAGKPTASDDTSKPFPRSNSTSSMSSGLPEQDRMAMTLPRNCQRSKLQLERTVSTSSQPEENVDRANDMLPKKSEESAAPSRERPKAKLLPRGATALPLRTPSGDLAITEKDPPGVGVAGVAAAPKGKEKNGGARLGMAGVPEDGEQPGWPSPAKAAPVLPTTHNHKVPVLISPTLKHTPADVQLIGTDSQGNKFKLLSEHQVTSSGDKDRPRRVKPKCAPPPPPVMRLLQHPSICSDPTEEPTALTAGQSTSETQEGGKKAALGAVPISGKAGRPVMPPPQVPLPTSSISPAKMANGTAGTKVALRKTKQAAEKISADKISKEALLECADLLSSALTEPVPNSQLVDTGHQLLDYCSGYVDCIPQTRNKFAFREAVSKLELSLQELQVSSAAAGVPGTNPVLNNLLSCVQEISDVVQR

[9] = biological target: Tyrosine-protein kinase ABL2 (Homo sapiens) (UniProt P42684); settings: at 1 µM
[10] = biological target: Tyrosine-protein kinase receptor UFO (Homo sapiens) (UniProt P30530); settings: at 0.1 µM;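 further: values are mean percent inhibition of AXL from the GSK PKIS screen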
Sequence of Tyrosine-protein kinase receptor UFO (Homo sapiens) (P30530 whole entry): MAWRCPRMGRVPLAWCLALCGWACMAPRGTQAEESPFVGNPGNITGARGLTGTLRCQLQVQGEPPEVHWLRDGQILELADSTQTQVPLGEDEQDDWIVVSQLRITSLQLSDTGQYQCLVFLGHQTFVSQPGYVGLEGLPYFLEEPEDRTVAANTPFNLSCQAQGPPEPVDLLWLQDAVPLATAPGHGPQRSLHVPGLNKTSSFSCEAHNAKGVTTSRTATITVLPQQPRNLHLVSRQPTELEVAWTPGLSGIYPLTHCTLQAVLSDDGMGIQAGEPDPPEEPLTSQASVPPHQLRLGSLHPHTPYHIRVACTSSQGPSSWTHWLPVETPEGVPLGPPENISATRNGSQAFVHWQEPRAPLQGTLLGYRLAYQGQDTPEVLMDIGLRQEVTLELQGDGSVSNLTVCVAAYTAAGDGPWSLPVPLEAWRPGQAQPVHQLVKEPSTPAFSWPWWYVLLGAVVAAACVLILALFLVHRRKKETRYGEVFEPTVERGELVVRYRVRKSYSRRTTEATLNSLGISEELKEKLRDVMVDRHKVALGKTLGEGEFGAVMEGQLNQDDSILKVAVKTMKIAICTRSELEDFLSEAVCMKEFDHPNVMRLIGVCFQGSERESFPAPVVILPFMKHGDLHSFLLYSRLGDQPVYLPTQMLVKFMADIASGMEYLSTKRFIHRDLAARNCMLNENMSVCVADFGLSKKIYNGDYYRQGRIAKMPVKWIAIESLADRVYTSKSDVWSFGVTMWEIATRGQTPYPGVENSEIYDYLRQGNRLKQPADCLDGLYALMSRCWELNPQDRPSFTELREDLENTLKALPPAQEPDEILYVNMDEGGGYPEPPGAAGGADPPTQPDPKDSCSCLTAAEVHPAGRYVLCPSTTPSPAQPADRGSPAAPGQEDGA

Row | Compound | inhibition [1] [%] | inhibition [2] [%] | inhibition [3] [%] | inhibition [4] [%] | inhibition [5] [%] | inhibition [6] [%] | inhibition [7] [%] | inhibition [8] [%] | inhibition [9] [%] | inhibition [10] [%]
1 | Clc1ccc(CNc2nccc(-c3cnn4ncccc34)n2)cc1 | 2.99 | 2.53 | 4.96 | 1.08 | 8.86 | -0.45 | 3.1 | 3.17 | 7.59 | 1.22
2 | CS(=O)(=O)CCNCc1cc(-c2cc3c(Nc4ccc(OCc5cccc(F)c5)c(Cl)c4)ncnc3s2)cs1 | 4.55 | 2.36 | 4.31 | 3.45 | 6.21 | 2.96 | 4.5 | 2.95 | 6.38 | -7.56
3 | O=C(Nc1n[nH]c2nc(-c3ccc(O)cc3)c(Br)cc12)C1CC1 | 87.7 | 22.1 | 67.1 | 22.8 | 72.6 | 23.9 | 72.3 | 7.68 | 25.7 | -7.6
4 | COc1cc(Nc2ncc3c(C)nc(-c4cccc(C(F)(F)F)c4)n3n2)cc(OC)c1OC | 13.1 | 3.77 | 16.2 | 2.35 | 14.6 | 2.22 | 6.97 | 3.85 | 13.1 | -3.79
5 | C[C@@H](Oc1cc(-n2cnc3ccc(OC4CCN(C)CC4)cc32)sc1C(N)=O)c1ccccc1Cl | 7.51 | 3.29 | 13.1 | 0.35 | 7.3 | -0.85 | 5.48 | -1.57 | 2.18 | -8.27
6 | CS(=O)(=O)CCNCc1ccc(-c2ccc3ncnc(Nc4ccc(OCc5ccccc5)c(Br)c4)c3c2)o1 | 1.57 | 4.14 | 4.05 | 3.09 | 2.83 | -0.91 | 1.84 | 0.83 | 4.36 | -6.75
7 | COc1cc2ncn(-c3cc(OCc4cccs4)c(C(N)=O)s3)c2cc1OC | 59.6 | 9.05 | 41.8 | 3.87 | 42 | -3.76 | 6.72 | 0.54 | 18.4 | 3.68
8 | COc1ccc2ncn(-c3cc(O[C@H](C)c4ccccc4Cl)c(C(N)=O)s3)c2c1 | 3.67 | 2.13 | 4.15 | -0.74 | 0.5 | -1.6 | 0.59 | -1.99 | -0.05 | -9.61
9 | CCC(=O)Nc1ccc(C)c(-c2ccc(C(=O)NCC3CC3)cc2)c1 | 3.61 | 2.81 | 3.14 | 2.28 | 2.9 | 1.63 | 2.14 | 0.38 | 3.75 | -4.46
10 | CN1CCN(CCCNc2nc3ccc(Oc4ccc(NC(=O)Nc5cc(C(F)(F)F)ccc5F)cc4)cc3[nH]2)CC1 | 32 | 4.8 | 10.8 | -0.51 | 13.6 | -3.93 | 0.57 | -0.15 | 15.4 | 0.85
11 | O=C1Nc2ccccc2/C1=C/Nc1ccc(-n2cncn2)cc1 | 17.2 | 3.13 | 13.1 | 1.87 | 13.5 | 1.97 | 11.8 | 3.58 | 7.69 | -6.88
12 | Fc1ccc(-c2ncn(C3CCNCC3)c2-c2ccnc(Oc3ccc(F)c(F)c3)n2)cc1 | 1.7 | 1.79 | 2.98 | -1.26 | -1.29 | -1 | 1.5 | -1.34 | 0.3 | 
13 | O=C1NC(=O)C(c2cccc(Cl)c2)=C1Nc1ccc(Cl)c(C(=O)O)c1 | 4.06 | 1.35 | 3.2 | 3.49 | 5.5 | 1.24 | 3.05 | 3.74 | -0.4 | -4.48
14 | COc1cc2ncn(-c3cc(OCCc4ccccc4)c(C(N)=O)s3)c2cc1OC | 8.39 | 3.32 | 9.56 | 2.3 | 13.7 | 1.95 | 5.89 | 2.26 | 8.26 | -5.54
15 | O=C(Nc1n[nH]c2cc(-c3ccccc3)ccc12)C1CC1 | 82.8 | 22.3 | 68 | 13.5 | 63.8 | 3.37 | 4.86 | 6.15 | 31.2 | -8.55
16 | CCc1ccc(Oc2nccc(-c3c(-c4ccc(F)cc4)ncn3C3CCNCC3)n2)cc1 | 3.78 | 1.61 | 2.53 | 5.79 | 6.61 | 1.79 | 2.02 | 2.69 | 5.01 | -2.27
17 | COc1cccc(/C=N/Nc2ncnc3c2cnn3-c2cccc(OC)c2)c1 | 10.4 | 11.1 | 49.7 | 6.38 | 27.4 | 1.22 | 2.63 | 2.78 | 15.2 | -6.24

Row | Compound | inhibition [1] [%] | inhibition [2] [%] | inhibition [3] [%] | inhibition [4] [%] | inhibition [5] [%] | inhibition [6] [%] | inhibition [7] [%] | inhibition [8] [%] | inhibition [9] [%] | inhibition [10] [%]
18 | CN(C)CCCNc1nccc(-c2c(-c3ccc(F)cc3)nn3cc(C(F)(F)F)ccc23)n1 | 2.66 | 3.93 | 6.04 | 2.04 | 11.2 | -2.64 | -0.07 | 2.2 | 6.34 | -2.11
19 | CCS(=O)(=O)c1ccc(OC)c(Nc2ncc(-c3cccc(-c4ccccc4F)c3)o2)c1 | 18 | 60.6 | 91.4 | 13.7 | 77.8 | 1.79 | 4.33 | 7.9 | 65.1 | 0.9
20 | C#Cc1cccc(Nc2ncnc3ccc(OCCCCNCCS(C)(=O)=O)cc23)c1 | 19.4 | 8.28 | 24.9 | 8.05 | 26.8 | 3.38 | 31.9 | 5.87 | 14.8 | -8.14
21 | CNC(=O)c1cncc(/C=C/c2c(C)cccc2C)c1 | 2.52 | 21.9 | 70.3 | 6.54 | 57.3 | -3.56 | -1.77 | 7.09 | 51.3 | -0.01
22 | C[C@@H](Oc1cc(-n2cnc3ccc(OCC4CCN(C)CC4)cc32)sc1C(N)=O)c1ccccc1Cl | 9.89 | 2.53 | 11 | 5.81 | 14 | 8.57 | 24.5 | 8.53 | 12.4 | -5.23
23 | COc1cc(Nc2ncc3c(C)nc(-c4cccc(Oc5ccccc5)c4)n3n2)cc(OC)c1OC | 3.35 | 4.25 | 2.77 | 2.33 | 3.84 | 1.5 | 12.7 | 2.57 | 0.57 | 0.02
24 | COc1cc(Nc2ncc(-c3ccccc3)o2)cc(OC)c1OC | 22.3 | 16.7 | 69.2 | 7.54 | 52.3 | -2.74 | -0.68 | 9.54 | 52.1 | -0.73
25 | NS(=O)(=O)c1ccc(N/N=C2\C(=O)Nc3ccc(-c4cnco4)cc32)cc1 | 19.9 | 3.03 | 13.4 | -0.39 | 9.41 | -3.07 | -0.11 | -0.55 | 9.88 | -3.81
26 | Fc1ccc(-c2nc3n(c2-c2ccncc2)CCS3)cc1 | 2.55 | 3.68 | 5.02 | -1.35 | 3.25 | -0.77 | 0.29 | 0.16 | 4.56 | -7.95
27 | O=C(Nc1ccc(Oc2ccc3[nH]c(NC(=O)c4ccccc4)nc3c2)cc1)Nc1cc(C(F)(F)F)ccc1F | 83 | 10.8 | 51.8 | 16.2 | 62.3 | 3.09 | 6.42 | 25.1 | 65.9 | -3.01
28 | COc1cc2ncn(-c3cc(OCc4ccccc4C(F)(F)F)c(C(C)=O)s3)c2cc1OC | 4.77 | 3.33 | 4.29 | 5.34 | 10.7 | 2.65 | 3.72 | 6.5 | 10.4 | -3.01
29 | NC(=O)c1cc(-c2ccncc2)cc(-c2ccccc2)c1N | 3.04 | 8.23 | 40.8 | 7.61 | 40.2 | 3.8 | 5.19 | 6.19 | 54.2 | -7.51
30 | COc1ccc(C2=C(N3CCc4ccccc43)C(=O)NC2=O)cc1 | 6.11 | 5.42 | 3.01 | 5.83 | 9.91 | 1.29 | 5.62 | 6.76 | 12.3 | -5.65
31 | CN(c1ccc(NC(=O)Nc2c(Cl)cccc2Cl)cc1)c1ccnc(Nc2cccc(CS(C)(=O)=O)c2)n1 | 73.2 | 19.4 | 56.2 | 16.9 | 53.1 | 1.74 | 4.6 | 25.1 | 55.1 | 4.33
32 | COC(=O)Nc1nc2ccc(Sc3ccc(NC(=O)Nc4cc(C(F)(F)F)ccc4F)cc3)cc2[nH]1 | 72.3 | 3.61 | 31.3 | 3.45 | 33 | 1.12 | 2.57 | 11.8 | 58.9 | 1.61
33 | O=C(Nc1n[nH]c2nc(-c3ccco3)ccc12)C1CC1 | 12.8 | 4.47 | 7.45 | 3.94 | 14 | 1.35 | 2.65 | 4.39 | 6.13 | 2.04
34 | N#Cc1ccc(Oc2nccc(-c3c(-c4ccc(F)cc4)ncn3C3CCNCC3)n2)cc1 | 5.17 | 2.11 | 5.93 | 3.72 | 5.42 | 3.58 | 5.33 | 1.9 | 6.94 | -5.46
